Laboratory results published in the supplement of paper PMC10849652.
Of roughly 8,800 targets only a part is listed; those with a hit were picked by preference. About 0.5% of all pairs of compound and target were hits.

Key:
Experiment in all cases: log2 fold change, soluble protein after heating vs DMSO (PISA); higher = thermal stabilisation; K562 lysate, 10 uM; active = over 0.2 and 3.5 SD of the protein, either way, in both replicates (recomputed)
alvocidib = compound: CN1CC[C@H](c2c(O)cc(O)c3c(=O)cc(-c4ccccc4Cl)oc23)[C@H](O)C1 [alvocidib]
How it was run: (§1)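 Following dounce homogenisation of K562 pellets in PBS pH 7.4 with 1 mM MgCl2, crude extract at 1 mg/mL protein was incubated for 30 min with 10 μM compound. Aliquots were then heated for 3 min over 48°C-58°C and pooled, NP-40 was added to 0.5% at 4°C, and soluble protein was recovered as the supernatant at 21,000xg for 90 min. Channel-sum-equalised TMTpro 16plex LC-MS/MS quantified this protein. Each value, from duplicates, is a log-two fold change in thermal stability relative to solvent controls.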

Tubastatin A = compound: CN1CCc2c(c3ccccc3n2Cc2ccc(C(=O)NO)cc2)C1 [Tubastatin A]
How it was run: as §1

[1] = compound: CNC(=O)C1=CC=CC=C1NC2=NC(=NC=C2Cl)NC3=C(C=C(C=C3)N4CCOCC4)OC
How it was run: as §1

defactinib = compound: CNC(=O)c1ccc(Nc2ncc(C(F)(F)F)c(NCc3nccnc3N(C)S(C)(=O)=O)n2)cc1 [defactinib]
How it was run: as §1

[2] = compound: CNc1nc(-c2ccc3c(N)n[nH]c3c2)cc(N2C[C@@H](C(=O)NC3CCCCC3)CC[C@H]2C)n1
How it was run: as §1

encorafenib = compound: COC(=O)N[C@@H](C)CNc1nccc(-c2cn(C(C)C)nc2-c2cc(Cl)cc(NS(C)(=O)=O)c2F)n1 [encorafenib]
How it was run: as §1

[3] = compound: COC(=O)[C@H](CCSC)NC(=O)C1=C(C=C(C=C1)NC[C@H](CS)N)C2=CC=CC=C2
How it was run: as §1

alisertib = compound: COc1cc(Nc2ncc3c(n2)-c2ccc(Cl)cc2C(c2c(F)cccc2OC)=NC3)ccc1C(=O)O [alisertib]
How it was run: as §1

[4] = compound: COc1cc2nc(-c3cc(F)ccc3O)nc(N[C@@H]3CNC[C@H]3C(C)(C)O)c2cc1OC
How it was run: as §1

gefitinib = compound: COc1cc2ncnc(Nc3ccc(F)c(Cl)c3)c2cc1OCCCN1CCOCC1 [gefitinib]
How it was run: as §1

Measured: log2 fold change

PCIF1 (UniProt Q9H4Z3)
UniProt Q9H4Z3, sequence (Q9H4Z3 whole entry, looked up): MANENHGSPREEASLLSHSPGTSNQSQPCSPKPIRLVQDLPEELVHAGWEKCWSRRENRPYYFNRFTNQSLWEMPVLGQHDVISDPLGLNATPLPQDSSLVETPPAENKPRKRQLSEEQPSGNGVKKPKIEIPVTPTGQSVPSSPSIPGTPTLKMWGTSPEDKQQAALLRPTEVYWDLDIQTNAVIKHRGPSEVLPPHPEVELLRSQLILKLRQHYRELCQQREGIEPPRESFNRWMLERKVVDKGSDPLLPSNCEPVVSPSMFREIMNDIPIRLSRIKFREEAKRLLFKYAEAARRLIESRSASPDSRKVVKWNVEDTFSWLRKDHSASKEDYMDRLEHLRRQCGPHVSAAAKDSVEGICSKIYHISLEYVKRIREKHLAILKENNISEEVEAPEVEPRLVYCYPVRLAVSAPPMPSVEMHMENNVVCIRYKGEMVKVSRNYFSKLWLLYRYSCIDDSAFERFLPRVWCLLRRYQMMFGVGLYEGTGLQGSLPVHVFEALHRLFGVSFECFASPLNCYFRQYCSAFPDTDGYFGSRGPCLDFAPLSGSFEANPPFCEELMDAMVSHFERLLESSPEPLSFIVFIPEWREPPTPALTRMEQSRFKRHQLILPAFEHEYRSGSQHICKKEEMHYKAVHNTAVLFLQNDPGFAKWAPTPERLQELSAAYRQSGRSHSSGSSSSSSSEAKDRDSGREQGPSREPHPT
inactive: alvocidib 0.038 | Tubastatin A 0.006 | [1] -0.024 | defactinib 0.051 | [2] 0.02 | encorafenib 0.017 | [3] 0.02 | alisertib 0.04 | [4] 0.01 | gefitinib -0.051

PRKCD (UniProt Q05655)
UniProt Q05655, sequence (Q05655 whole entry, looked up): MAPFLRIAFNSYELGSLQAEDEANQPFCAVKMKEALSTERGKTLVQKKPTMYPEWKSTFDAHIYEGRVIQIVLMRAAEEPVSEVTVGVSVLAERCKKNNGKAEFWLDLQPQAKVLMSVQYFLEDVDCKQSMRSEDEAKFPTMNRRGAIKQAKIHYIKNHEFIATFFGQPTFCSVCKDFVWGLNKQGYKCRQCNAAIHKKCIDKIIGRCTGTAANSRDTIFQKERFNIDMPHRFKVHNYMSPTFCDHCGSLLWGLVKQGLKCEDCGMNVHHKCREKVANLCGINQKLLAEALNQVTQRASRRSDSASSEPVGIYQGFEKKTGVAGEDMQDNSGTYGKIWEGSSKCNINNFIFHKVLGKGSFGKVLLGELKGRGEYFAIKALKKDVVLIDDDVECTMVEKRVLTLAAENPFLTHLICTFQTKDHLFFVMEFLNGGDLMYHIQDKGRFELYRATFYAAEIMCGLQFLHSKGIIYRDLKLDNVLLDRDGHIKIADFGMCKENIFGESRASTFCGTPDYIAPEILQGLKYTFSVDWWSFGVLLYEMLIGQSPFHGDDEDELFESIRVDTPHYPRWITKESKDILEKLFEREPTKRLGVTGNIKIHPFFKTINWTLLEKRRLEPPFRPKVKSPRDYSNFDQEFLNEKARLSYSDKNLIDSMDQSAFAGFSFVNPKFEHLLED
active: [4] 0.235
inactive: alvocidib -0.082 | Tubastatin A 0.036 | [1] -0.012 | defactinib -0.032 | [2] -0.003 | encorafenib -0.009 | [3] 0.056 | alisertib -0.031 | gefitinib 0.002

PUS1 (UniProt Q9Y606)
inactive: alvocidib -0.002 | Tubastatin A -0.049 | [1] -0.008 | defactinib 0.002 | [2] -0.029 | encorafenib 0 | [3] 0.086 | alisertib 0.005 | [4] 0.014 | gefitinib -0.019

PDCD6IP isoform 2 (UniProt Q8WUM4)
inactive: alvocidib 0.033 | Tubastatin A -0.088 | [1] -0.005 | defactinib -0.022 | [2] -0.02 | encorafenib -0.01 | [3] 0.188 | alisertib 0.014 | [4] 0.003 | gefitinib -0.003

PPP1R8 (UniProt Q12972)
inactive: alvocidib -0.095 | Tubastatin A 0.028 | [1] -0.025 | defactinib -0.003 | [2] 0.044 | encorafenib 0.028 | [3] -0.049 | alisertib 0.022 | [4] -0.012 | gefitinib -0.05

POGK (UniProt Q9P215)
UniProt Q9P215, sequence (Q9P215 whole entry, looked up): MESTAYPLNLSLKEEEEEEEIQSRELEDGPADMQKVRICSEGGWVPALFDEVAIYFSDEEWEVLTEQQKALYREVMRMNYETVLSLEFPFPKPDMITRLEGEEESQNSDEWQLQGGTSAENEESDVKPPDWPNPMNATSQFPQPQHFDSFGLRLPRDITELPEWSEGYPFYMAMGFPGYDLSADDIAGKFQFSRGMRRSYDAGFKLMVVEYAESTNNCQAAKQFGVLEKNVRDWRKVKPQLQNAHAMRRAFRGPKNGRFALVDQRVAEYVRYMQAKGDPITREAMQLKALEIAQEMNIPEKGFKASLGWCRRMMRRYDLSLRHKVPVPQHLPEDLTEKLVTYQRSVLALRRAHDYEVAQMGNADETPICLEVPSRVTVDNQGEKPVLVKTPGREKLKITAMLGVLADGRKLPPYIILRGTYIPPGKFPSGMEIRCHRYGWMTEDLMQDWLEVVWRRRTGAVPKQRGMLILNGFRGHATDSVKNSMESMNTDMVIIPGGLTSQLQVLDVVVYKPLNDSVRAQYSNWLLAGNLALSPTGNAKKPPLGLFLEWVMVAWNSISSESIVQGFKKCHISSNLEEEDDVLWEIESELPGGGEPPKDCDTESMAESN
inactive: alvocidib -0.015 | Tubastatin A -0.011 | [1] 0.001 | defactinib 0.059 | [2] -0.02 | encorafenib -0.052 | [3] 0.028 | alisertib 0.071 | [4] -0.012 | gefitinib -0.013

PCBP2 (UniProt H3BRU6)
inactive: alvocidib 0.033 | Tubastatin A -0.116 | [1] 0.082 | defactinib 0.061 | [2] 0.018 | encorafenib 0.04 | [3] 0.017 | alisertib -0.023 | [4] 0.072 | gefitinib -0.145

PDS5A (UniProt Q29RF7)
UniProt Q29RF7, sequence (Q29RF7 whole entry, looked up): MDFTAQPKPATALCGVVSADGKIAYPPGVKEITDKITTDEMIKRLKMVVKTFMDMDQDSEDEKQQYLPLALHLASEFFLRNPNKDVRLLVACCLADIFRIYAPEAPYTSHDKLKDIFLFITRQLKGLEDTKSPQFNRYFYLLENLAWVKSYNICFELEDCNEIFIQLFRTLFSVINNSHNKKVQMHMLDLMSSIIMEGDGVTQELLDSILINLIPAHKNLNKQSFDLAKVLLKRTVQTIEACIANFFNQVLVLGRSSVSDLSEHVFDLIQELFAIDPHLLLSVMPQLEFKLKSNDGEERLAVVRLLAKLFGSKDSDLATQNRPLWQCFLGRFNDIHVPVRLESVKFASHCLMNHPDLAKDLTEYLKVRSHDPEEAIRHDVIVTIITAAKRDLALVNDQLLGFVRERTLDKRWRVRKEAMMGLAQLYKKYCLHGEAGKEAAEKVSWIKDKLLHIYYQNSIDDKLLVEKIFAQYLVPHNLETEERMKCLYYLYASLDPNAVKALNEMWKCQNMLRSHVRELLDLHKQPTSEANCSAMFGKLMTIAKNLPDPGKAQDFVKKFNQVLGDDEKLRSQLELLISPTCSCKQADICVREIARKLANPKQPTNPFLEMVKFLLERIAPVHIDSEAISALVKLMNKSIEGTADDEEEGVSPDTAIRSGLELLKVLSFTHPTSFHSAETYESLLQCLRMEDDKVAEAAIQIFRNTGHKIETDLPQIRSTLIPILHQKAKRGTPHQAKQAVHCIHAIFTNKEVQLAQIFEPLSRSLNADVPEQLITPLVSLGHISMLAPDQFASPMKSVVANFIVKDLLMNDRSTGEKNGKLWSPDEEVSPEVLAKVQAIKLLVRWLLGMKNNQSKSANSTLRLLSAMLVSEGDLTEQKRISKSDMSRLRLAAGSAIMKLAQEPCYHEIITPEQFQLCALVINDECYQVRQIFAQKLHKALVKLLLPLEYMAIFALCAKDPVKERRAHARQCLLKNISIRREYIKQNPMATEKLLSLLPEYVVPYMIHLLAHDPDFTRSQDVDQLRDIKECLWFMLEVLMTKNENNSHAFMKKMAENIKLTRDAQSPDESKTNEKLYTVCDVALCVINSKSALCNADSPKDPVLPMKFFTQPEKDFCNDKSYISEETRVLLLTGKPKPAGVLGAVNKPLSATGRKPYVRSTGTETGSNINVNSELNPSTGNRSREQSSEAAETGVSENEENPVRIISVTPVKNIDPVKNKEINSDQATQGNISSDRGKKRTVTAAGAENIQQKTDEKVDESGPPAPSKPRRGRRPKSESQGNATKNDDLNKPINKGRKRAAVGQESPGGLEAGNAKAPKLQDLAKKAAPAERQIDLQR
inactive: alvocidib 0.023 | Tubastatin A -0.21 | [1] 0.016 | defactinib 0.016 | [2] -0.054 | encorafenib 0.048 | [3] -0.003 | alisertib 0.014 | [4] 0 | gefitinib -0.005

PPIL3 (UniProt Q9H2H8)
UniProt Q9H2H8, sequence (Q9H2H8 whole entry, looked up): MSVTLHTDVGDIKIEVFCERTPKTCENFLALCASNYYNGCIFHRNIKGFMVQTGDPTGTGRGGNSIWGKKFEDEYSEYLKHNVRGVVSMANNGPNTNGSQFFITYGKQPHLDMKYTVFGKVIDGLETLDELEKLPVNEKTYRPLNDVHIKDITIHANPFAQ
inactive: alvocidib -0.105 | Tubastatin A -0.044 | [1] 0 | defactinib -0.115 | [2] 0.012 | encorafenib 0.011 | [3] 0.008 | alisertib -0.033 | [4] 0.018 | gefitinib -0.02

PIP4P2 (UniProt Q8N4L2)
UniProt Q8N4L2, sequence (Q8N4L2 whole entry, looked up): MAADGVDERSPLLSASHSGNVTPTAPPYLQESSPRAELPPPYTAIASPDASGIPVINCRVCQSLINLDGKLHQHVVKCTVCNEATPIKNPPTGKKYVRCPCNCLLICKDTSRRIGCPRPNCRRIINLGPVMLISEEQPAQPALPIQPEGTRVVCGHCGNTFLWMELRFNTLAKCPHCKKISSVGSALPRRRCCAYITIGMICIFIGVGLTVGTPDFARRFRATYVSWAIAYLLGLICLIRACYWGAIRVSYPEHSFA
inactive: alvocidib -0.03 | Tubastatin A 0.038 | [1] -0.021 | defactinib -0.009 | [2] 0.062 | encorafenib 0 | [3] -0.12 | alisertib 0.006 | [4] 0.052 | gefitinib 0.111

PHACTR4 isoform 2 (UniProt Q8IZ21)
UniProt Q8IZ21, sequence (Q8IZ21 whole entry, looked up): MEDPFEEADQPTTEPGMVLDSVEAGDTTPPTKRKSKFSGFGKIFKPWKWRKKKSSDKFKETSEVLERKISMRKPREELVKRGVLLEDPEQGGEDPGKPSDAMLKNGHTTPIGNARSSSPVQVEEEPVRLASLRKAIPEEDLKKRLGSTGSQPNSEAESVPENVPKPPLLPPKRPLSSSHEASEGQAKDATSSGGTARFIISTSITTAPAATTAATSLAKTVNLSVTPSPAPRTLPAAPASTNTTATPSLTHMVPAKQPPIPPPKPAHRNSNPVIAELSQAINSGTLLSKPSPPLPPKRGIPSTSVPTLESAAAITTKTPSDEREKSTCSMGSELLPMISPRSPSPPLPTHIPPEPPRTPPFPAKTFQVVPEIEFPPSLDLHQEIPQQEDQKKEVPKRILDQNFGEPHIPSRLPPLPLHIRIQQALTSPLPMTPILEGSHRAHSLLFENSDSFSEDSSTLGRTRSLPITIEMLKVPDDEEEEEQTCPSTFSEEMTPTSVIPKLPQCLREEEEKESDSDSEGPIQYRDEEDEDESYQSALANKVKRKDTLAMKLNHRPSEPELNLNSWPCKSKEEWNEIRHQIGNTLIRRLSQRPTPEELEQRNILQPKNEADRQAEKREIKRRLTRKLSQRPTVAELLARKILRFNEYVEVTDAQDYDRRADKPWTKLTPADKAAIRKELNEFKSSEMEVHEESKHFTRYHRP
inactive: alvocidib 0.209 | Tubastatin A 0.016 | [1] -0.024 | defactinib 0.012 | [2] 0.1 | encorafenib -0.01 | [3] -0.016 | alisertib -0.019 | [4] 0.004 | gefitinib -0.022

POLR2G (UniProt P62487)
inactive: alvocidib -0.034 | Tubastatin A 0.012 | [1] 0.038 | defactinib 0.027 | [2] 0.019 | encorafenib 0.007 | [3] -0.032 | alisertib 0.016 | [4] 0.017 | gefitinib -0.01

POLR2F (UniProt P61218)
inactive: alvocidib 0.272 | Tubastatin A -0.07 | [1] 0.031 | defactinib 0.085 | [2] 0.2 | encorafenib -0.036 | [3] -0.02 | alisertib 0.065 | [4] 0.003 | gefitinib -0.097

PCBP2 isoform 8 (UniProt Q15366)
UniProt Q15366, sequence (Q15366 whole entry, looked up): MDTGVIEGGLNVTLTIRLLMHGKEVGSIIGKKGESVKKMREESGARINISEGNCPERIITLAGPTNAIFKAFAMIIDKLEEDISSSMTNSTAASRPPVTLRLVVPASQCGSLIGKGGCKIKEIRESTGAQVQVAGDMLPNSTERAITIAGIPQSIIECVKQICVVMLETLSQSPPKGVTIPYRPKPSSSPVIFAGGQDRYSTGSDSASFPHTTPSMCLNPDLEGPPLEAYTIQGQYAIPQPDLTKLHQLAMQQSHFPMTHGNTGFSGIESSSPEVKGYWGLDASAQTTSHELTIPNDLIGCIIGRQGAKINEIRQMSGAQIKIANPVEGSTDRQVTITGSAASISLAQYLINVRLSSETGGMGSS
inactive: alvocidib -0.01 | Tubastatin A -0.133 | [1] 0.022 | defactinib 0 | [2] 0.079 | encorafenib 0.053 | [3] 0.108 | alisertib -0.013 | [4] -0.085 | gefitinib -0.122

PTK2 (UniProt Q05397)
active: [1] 0.54 | defactinib 0.518
inactive: alvocidib 0.02 | Tubastatin A -0.033 | [2] -0.055 | encorafenib -0.057 | [3] -0.126 | alisertib 0.17 | [4] 0.113 | gefitinib -0.022
